# In the library only some 21% were active in any assay of this set; here they are far more common.
# Shiga toxin inh – Shiga toxin inhibition | actives 9.2% (n = 290,000) | Vero cells, Shiga toxin protein synthesis inhibition reporter | inhibition, % at 38.7 µM; in the data active = inhibition mostly above about 28%, no sharp cut-off; inactive = mostly below about 43%; note: 0% is about no effect
# Cycloheximide cs – counter-screen for Shiga toxin inhibitors: cycloheximide protein synthesis inhibition | actives 12% (n = 300,000) | max response, % | cell reporter, cycloheximide protein synthesis inhibition counterscreen; in the data active = max response mostly above about 13%, no sharp cut-off; inactive = mostly below about 14%; note: read at 38.3 µM for the half of the compounds with a filed dose; 0% is about no effect
# Giardia FBPA inh – Giardia lamblia aldolase inhibition. actives 0.71% (n = 290,000). purified Giardia FBPA. Potency, µM (highest dose often 59.6 µM), for inactives: at the top dose activity, negative = inhibition, actives largely listed as inhibitors; note: potency is the fitted concentration of half-maximal effect; % is set by controls: 0 for no effect and ±100 for the full control effect; nearly all actives have a fitted effect of over 55% in size
# Target sequence (A8B2U2 whole entry, looked up): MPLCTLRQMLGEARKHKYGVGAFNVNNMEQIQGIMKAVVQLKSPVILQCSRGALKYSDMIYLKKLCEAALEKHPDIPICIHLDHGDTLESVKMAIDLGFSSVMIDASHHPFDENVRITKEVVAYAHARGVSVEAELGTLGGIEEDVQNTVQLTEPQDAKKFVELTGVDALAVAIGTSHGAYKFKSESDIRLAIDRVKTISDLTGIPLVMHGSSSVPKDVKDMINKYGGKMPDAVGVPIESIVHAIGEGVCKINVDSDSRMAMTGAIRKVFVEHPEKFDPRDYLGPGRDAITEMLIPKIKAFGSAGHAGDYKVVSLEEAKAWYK
#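 40 nM FBPA preincubated 10 min at RT with compound (up to 57.5 uM final), then substrate plus GAPDH/TPI/NAD/arsenate coupling and diaphorase/resazurin added. Fluorescence read after 20 min at RT, 525/598 nm.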
# Pf growth 48h – P. falciparum growth inhibition at 48 hours (one generation); Potency, µM (top dose mostly 28.7 µM), inactives show at the top dose activity change, negative = inhibition, most hits filed as inhibitors; actives 5.9% (n = 310,000); AID 504832; P. falciparum luciferase growth in erythrocytes, 48 h; note: potency is the fitted concentration of half-maximal effect; % is set by controls: 0 for no effect and ±100 for the full control effect
#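 Read-out is firefly luciferase luminescence from an integrated reporter in P. falciparum, so falling signal marks reduced parasite growth. Infected erythrocytes were at 2% hematocrit and 0.1% parasitemia (final) in Albumax-supplemented RPMI 1640.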
# NS1 function inh – inhibitors of influenza NS1 protein function. actives 0.4% (n = 270,000). AID 2326. Potency, µM (doses to about 46.1 µM), for inactives: at the top dose activity, positive = more growth; calls by dose curve; note: potency is the fitted concentration of half-maximal effect; actives are rising curves; nearly all actives have a fitted effect of over 50% in size
#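 Recovery from NS1-induced slow growth read by OD600 in budding yeast switched to galactose assay medium (pH 6.0, -URA) at 1:100 dilution. Compound 23 nl per well; the matching strain lacking NS1 serves as control.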
# Pf growth 96h – P. falciparum growth inhibition at 96 hour, primary screen for plastid delayed-death inhibitors; P. falciparum luciferase reporter growth, 96 h; Potency, µM (doses to about 28.7 µM), for the others: at the highest dose activity change, negative = inhibition, most hits filed as inhibitors; actives 6.9% (n = 320,000); note: potency is the fitted concentration of half-maximal effect; % is set by controls: 0 for no effect and ±100 for the full control effect
#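 Compounds incubated with erythrocytes infected by luciferase-expressing P. falciparum (2% hematocrit, 0.05% parasitemia final) for 96 hours, 37 C in 5% CO2. Growth inhibition scored as decreased luciferase luminescence.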
# An asterisk follows results filed as active; ? = inconclusive; / = not tested or not shown; [ ] = dose if it differs, or a comment. Unless noted, calls come from the whole dose curve; as a rule, active = well fitted curve in the direction sought with a large enough effect; inconclusive = small, poorly fitted or top-dose-only effect, or another doubt; inactive = no such curve, though single readings can be large; an effect the other way counts as inactive or inconclusive.
SMILES,Shiga toxin inh,Cycloheximide cs,Giardia FBPA inh,Pf growth 48h,NS1 function inh,Pf growth 96h
CCn1c(SCC(=O)c2cccs2)nnc1-c1ccco1,87*,39*,-11%,39%,-48%,-10%
CCOC(=O)N1CCN(CC(=O)Nc2sc(CC)cc2C(=O)c2ccc(OC)cc2)CC1,-11,-2,-7%,?,16%,10µM*
O=C(N/N=C/c1cc2ccccc2nc1Cl)c1ccncc1,-27,1,-2%,-22%,/,21%
CC(=O)c1c(C)oc2ccc(O)c(CN3CCOCC3)c12,-9,-8,-8%,/,0%,7.4µM*
O=C(Cc1ccc([N+](=O)[O-])cc1)N/N=C/c1cccs1,-4,-4,-6%,14%,0%,?
N#CC(=C1CCCC1)c1nc(-c2ccccc2O)cs1,106*,54*,-11%,-30%,2%,41%
COC(=O)C#CC(=O)OC,-7,-5,3%,/,/,/
O=C1C(=O)N(CCN2CCOCC2)C(c2ccccn2)/C1=C(/O)c1ccccc1 (stereo unspecified),109*,30*,?,18%,5%,3%
O=C(O)/C=C/C(=O)c1c(-c2ccccc2)[nH]c2ccccc12,-4,-2,-2%,6.6µM*,11%,4.1µM*
O=C(Cc1ccc(Cl)cc1)NCC(=O)N1CCCCCC1,12,-1,9%,?,-9%,12µM*
O=C(CCc1ccccc1)Nc1cccc([N+](=O)[O-])c1,25,16,-3%,18%,/,16%
Cc1ccc(CNC(=O)c2ccc(N3CCC4(CC3)CC(c3ccccc3)=NO4)c(N)c2)cc1,-7,2,13%,-13%,20%,33%
CCn1c(/C=C/c2ccc(O)c(O)c2)nc2ccccc2c1=O,2,0,-23%,?,22%,?
Cc1ccc(-c2nnc(SCCC(=O)N3CCOCC3)o2)cc1,52,32*,2%,81%,/,?
CCn1cc(S(=O)(=O)Nc2cc(C)ccc2F)cn1,-30,10,/,8%,6%,-18%
Cc1ccc(S(=O)(=O)N(CC(=O)N(C(C)C)C(C)C)C(=O)N2CCN(C)CC2)cc1,-2,-3,-3%,20%,-1%,27%
Cc1cc(NC(=O)CSc2nnc(C)n2C)no1,-5,-4,/,34%,5%,3%
Cc1ccc(N=c2ssnc2Cl)cc1,33,26*,?,13%,-118%,-8%
Cc1ccc(C(C)C)cc1S(=O)(=O)Nc1cccnc1,-17,-3,3%,12%,7%,-21%
CCN(CC)c1ccc2cc(C(N)=O)c(=N)oc2c1,42,41*,-7%,35%,-1%,33%
COc1cc(CN(C)Cc2cccc3ccccc23)cc([N+](=O)[O-])c1O,-2,-3,-14%,-10%,-2%,?
C=CCn1cccc(C(=O)Nc2ccc(SC)cc2)c1=O,93*,53*,13%,26%,-12%,43%
COc1ccc2c(c1)CCN1C2CCN2C(=O)CCC21 (stereo unspecified),-7,-2,-4%,43%,1%,-7%
COC(=O)c1ccc(CSc2nnc(NC(=O)c3cc4c(s3)CCCC4)s2)cc1,-1,-3,9%,-1%,-3%,/
CC(Oc1ccc2c(-c3ccccc3)cc(=O)oc2c1)C(=O)NCC(O)c1ccccc1 (stereo unspecified),-1,1,6%,-7%,-9%,2%
SMILES,Shiga toxin inh,Cycloheximide cs,Giardia FBPA inh,Pf growth 48h,NS1 function inh,Pf growth 96h
CN(C)CCSc1nnc2[nH]c3ccccc3c2n1,27,7,-19%,13%,6%,45%
FC(F)C(F)(F)c1cc(-c2ccc(Cl)cc2)n[nH]1,46*,31*,-18%,0%,-68%,67%
O=C(Nc1cccc(F)c1)c1ccc(-c2ccccc2C(F)(F)F)o1,50*,31*,-5%,?,-61%,15µM*
O=C(N/N=C/c1nn(-c2ccccc2)cc1-c1ccc(Cl)cc1)c1ccncc1,17,9,3%,2.1µM*,2%,?
COc1ccc(C(=O)/C=C/Nc2cc(C)on2)cc1,65*,47*,-6%,/,-91%,-12%
O=C(NCCN1CCOCC1)C1CC(=O)N(c2ccc(Cl)cc2)C1 (stereo unspecified),18,-6,0%,5%,-4%,27%

# High-throughput results from PubChem.
